# Reference: PubChem BioAssay
# Values joined by “and” are separate entries in the source; they are usually repeats but may differ in a detail not shown here. Equal values may be shown once. Active and inactive are the calls of the source. Rule as the data show it, unless noted: active = inhibition above about 80%; inactive = the rest.
# How the values were obtained:
# [1] = circadian clock period modulators, cell-based, LOPAC library, luminescence reporter (AID 2774; call rule not given here;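 also: values are relative to mean of DMSO wells on each plate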); conditions: circadian reporter cells, at 7 µM, actives lie on both sides
# [2] = system: Hepatitis C virus NS3 helicase; test: HCV NS3 helicase inhibitors, primary screen, biochemical, fluorescence polarization, LOPAC1280 library (AID 687035; in the data active = inhibition above about 37%); conditions: Purified HCV NS3 helicase, Cy5-dT15 ssDNA binding fluorescence polarization; stronger effect = higher value; concentration not given here
# [3] = Cy5 fluorescence quenching or enhancement artefacts, artefact control for HCV NS3 helicase inhibitor project, biochemical, LOPAC1280 (AID 687037; call rule not given here); conditions: Cy5-DNA-NS3h complex fluorescence interference counterscreen
# [4] = sensitizers of A549 cells to miR-34 induction, primary screen, imaging, A549 dox-inducible miR-34, nuclei and caspase counts (AID 1347080;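 active = compounds whose cell count with miR-34 switched on is under 0.7 times the count with it off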); conditions: A549 miR-34 inducible, Hoechst nuclei count, 48 h
# [5] = viability rescue of complex I mutant cybrids, primary screen, cell-based, galactose medium, ATP luminescence (AID 1645843;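 active = z-score of at least 1.8 in each of two replicates, scored against plate mean and spread of sample wells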;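 also: positive z means more ATP and so rescue of galactose-driven cybrid death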); conditions: complex I mutant cybrid cells, 72 h, stronger effect = higher value
# [6] = LFS_MB_P medulloblastoma growth inhibition, cell-based, chromothripsis tumors, cisplatin or BGB combos (AID 1671449); conditions: LFS_MB_P medulloblastoma cells;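 also: cells exposed for 96 hours; 0% = vehicle DMSO and 100% = killing by high DMSO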
# [7] = HDN33 neuroblastoma growth inhibition, cell-based, chromothripsis tumors, cisplatin or BGB combos (AID 1671450); conditions: HDN33 neuroblastoma cells, stronger effect = higher value;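 also: cells exposed to compound for four days; 0% = vehicle DMSO and 100% = cell killing by high DMSO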
# [8] = ICB984 medulloblastoma cell growth inhibition, synergistic combos for chromothripsis tumors, cisplatin or BGB combos (AID 1671451; call rule not given here;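 also: cells exposed for 96 hours before readout; 0% = vehicle DMSO and 100% = killing by high DMSO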); conditions: ICB984 medulloblastoma cells, drug combinations, stronger effect = higher value
# [9] = LFS_MB_1R medulloblastoma cell growth inhibition, synergistic combos for chromothripsis tumors, cisplatin or BGB combos (AID 1671452); conditions: LFS_MB_1R medulloblastoma cells, stronger effect = higher value;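 also: cells exposed for 96 hours before readout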
# [10] = HTB85 osteosarcoma cell growth inhibition, synergistic combos for chromothripsis tumors, BGB or cisplatin IC20 combos (AID 1671453); conditions: HTB85 osteosarcoma cells, drug combinations, stronger effect = higher value;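 also: cells exposed for 96 hours before readout; 0% = vehicle DMSO and 100% = high DMSO killing control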
# [11] = CRL2098 osteosarcoma cell growth inhibition, synergistic combos for chromothripsis tumors, BGB or cisplatin IC20 combos (AID 1671454); conditions: CRL2098 osteosarcoma cells, drug combinations, stronger effect = higher value;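 also: cells exposed for 96 h before readout; 0% = vehicle DMSO and 100% = killing by high DMSO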
# [12] = HD-MB03 medulloblastoma cell growth inhibition, synergistic combos for chromothripsis tumors, BGB or cisplatin IC20 combos (AID 1671455; in the data active = inhibition above about 83%;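 also: 0% = vehicle DMSO and 100% = high DMSO as cytotoxic control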); conditions: HD-MB03 medulloblastoma cells, stronger effect = higher value
# [13] = UWB1.289 ovarian carcinoma cell growth inhibition, synergistic combos for chromothripsis tumors, BGB or cisplatin combos (AID 1671456); conditions: UWB1.289 ovarian carcinoma cells, stronger effect = higher value;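 also: cells exposed to compound for four days; 0% = vehicle DMSO and 100% = killing by high DMSO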
# [14] = LFS_MB_2R medulloblastoma cell growth inhibition, synergistic combos for chromothripsis tumors, cisplatin combos (AID 1671457); conditions: LFS_MB_2R medulloblastoma cells, stronger effect = higher value;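 also: cells exposed to compound for four days before readout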
# [15] = MDA-MB-436 breast carcinoma cell growth inhibition, synergistic combos for chromothripsis tumors, BGB or cisplatin combos (AID 1671458; call rule not given here;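 also: cells exposed for 96 hours; 0% = vehicle DMSO and 100% = killing by high DMSO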); conditions: MDA-MB-436 breast carcinoma growth inhibition, drug combinations, stronger effect = higher value
# [16] = UWB1.289_BRCA1 ovarian cancer growth, cell-based, BGB or cisplatin combinations (AID 1671459); conditions: UWB1.289 BRCA1 ovarian carcinoma, drug combinations, stronger effect = higher value
# [17] = human astrocyte viability loss, single and combined drugs, cytotoxicity control for chromothriptic childhood tumor combination screen, cell-based, BGB or cisplatin IC20 combos (AID 1671460); conditions: Human astrocytes, drug combinations, stronger effect = higher value;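 also: cells exposed to compounds for 96 hours before viability readout; 0% = vehicle and 100% = killing control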
# [18] = growth inhibition of BT084 medulloblastoma cells, cell-based, ICGC_MB145, cisplatin and BGB IC40 combos (AID 1671461); conditions: drug combinations, stronger effect = higher value;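 also: cells exposed to drugs for 96 hours; 0% = vehicle DMSO and 100% = high DMSO full killing control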
# [19] = growth inhibition of RCMB18 medulloblastoma cells, cell-based, cisplatin and BGB IC40 combos (AID 1671462); conditions: stronger effect = higher value;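 also: cells exposed to compound for four days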
# [20] = growth inhibition of CRL1545 osteosarcoma cells, cell-based, cisplatin and BGB IC20 combos (AID 1671464); conditions: stronger effect = higher value;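 also: cells exposed to compound for 96 hours before readout; 0% = vehicle DMSO and 100% = high DMSO killing control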
# [21] = stronger effect = lower value, cell number ratio, induced over uninduced
# [22] = measured here: relative caspase fold change +Dox/-Dox
# [23] = measured here: total cells with miR-34 induction, stronger effect = lower value
# [24] = measured here: total cells without miR-34 induction
# [25] = measured here: combination with BGB IC40, at 0.05 µM
# [26] = measured here: with BGB IC20 combination, at 0.5 µM
# [27] = measured here: with cisplatin IC20 combination, at 0.5 µM
# [28] = measured here: combination with cisplatin, at 0.5 µM
# [29] = measured here: combination with cisplatin, at 5 µM
smiles,measurement,setting,value
O=C(O)CCC(=O)N1CCCC1C(=O)O (stereo unspecified),period change,[1],-0.225 h (inactive)
same,inhibition,[2],-2% (inactive)
same,fluorescence ratio (interference),[3],1 (inactive)
same,fold change,[4]; [21],0.97 (inactive)
same,fold change,[4]; [22],1.16
same,cell count,[4]; [23],9450
same,cell count,[4]; [24],9740
same,z-score,[5],0.565 (inactive)
COc1c(N2CC3CCCNC3C2)c(F)cc2c(=O)c(C(=O)O)cn(C3CC3)c12 (stereo unspecified),fold change,[4]; [21],0.906 (inactive)
same,fold change,[4]; [22],1.2
same,cell count,[4]; [23],9060
same,cell count,[4]; [24],10000
same,z-score,[5],0.965 (inactive)
same,inhibition,"[6]; at 0.5 µM, stronger effect = higher value",79.9% (inactive) and -20.5% (inactive)
same,inhibition,"[6]; measured here: combination with BGB IC20, at 0.005 µM",-24.3% and -13.6%
same,inhibition,"[6]; measured here: combination with BGB IC40, at 0.005 µM",-13.7% and -15.3%
same,inhibition,[6]; [25],-23.7% and -12.1%
same,inhibition,"[6]; measured here: combination with cisplatin, at 0.5 µM, stronger effect = higher value",118% and -28.2%
same,inhibition,"[6]; measured here: combination with cisplatin, at 5 µM, stronger effect = higher value",-54.4% and -21.2%
same,inhibition,"[7]; BGB combo, at 5 µM",16.5% and -16.1%
same,inhibition,[7]; at 0.5 µM,-17.5% (inactive) and 7.5% (inactive)
same,inhibition,"[7]; cisplatin combo, at 5 µM",-9.22% and 17.7%
same,inhibition,[7]; [26],-4.15% and 11.4%
same,inhibition,[7]; [27],-25.5% and 15.3%
same,inhibition,"[7]; single agent, at 5 µM",17.2% and 9.26%
same,inhibition,"[8]; BGB IC20 combo, at 0.005 µM",-0.325% and -11.1%
same,inhibition,"[8]; BGB IC40 combo, at 0.005 µM",-5.95% and -17.1%
same,inhibition,"[8]; BGB IC40 combo, at 0.05 µM",-19.5% and -21.1%
same,inhibition,[8]; at 0.5 µM,-10.7% (inactive) and -20.7% (inactive)
same,inhibition,"[8]; cisplatin combo, at 0.05 µM",-23.8% and -21.1%
same,inhibition,"[8]; cisplatin combo, at 0.5 µM",-1.29% and -29.2%
same,inhibition,"[8]; cisplatin combo, at 5 µM",-29.8% and -8.73%
same,inhibition,"[8]; measured here: 5 uM single agent, at 5 µM",-4.57% and 0.836%
same,inhibition,[9]; at 0.5 µM,-18.3% (inactive) and -14.3% (inactive)
same,inhibition,[9]; [25],-0.314% and -2.89%
same,inhibition,[9]; [28],-10.2% and 25.8%
same,inhibition,[9]; [29],-57.1% and -57%
same,inhibition,[10]; at 0.5 µM,-1.92% (inactive) and -17.4% (inactive)
same,inhibition,"[10]; measured here: with BGB IC20, at 0.5 µM",0.476% and -45.2%
same,inhibition,"[10]; measured here: with BGB IC20, at 5 µM",-14.2% and 1.64%
same,inhibition,"[10]; measured here: with cisplatin IC20, at 0.5 µM",-4.9% and -17.9%
same,inhibition,"[10]; measured here: with cisplatin IC20, at 5 µM",-35.3% and -0.109%
same,inhibition,"[10]; single agent, at 5 µM",12% and -3.92%
same,inhibition,[11]; at 0.5 µM,-38.5% (inactive) and -21% (inactive)
same,inhibition,"[11]; measured here: combination with BGB at IC20, at 0.5 µM",-15.6% and -12.1%
same,inhibition,"[11]; measured here: combination with cisplatin at IC20, at 0.5 µM",-75% and -24%
same,inhibition,[12]; at 0.5 µM,-1.44% (inactive) and -1.69% (inactive)
same,inhibition,"[12]; measured here: combo with BGB at IC20, at 0.5 µM",-9.81% and -2.86%
same,inhibition,"[12]; measured here: combo with cisplatin at IC20, at 0.5 µM",5.04% and -2.25%
same,inhibition,[13]; at 0.5 µM,0.61% (inactive) and 5% (inactive)
same,inhibition,"[13]; measured here: inhibition with BGB combination, at 0.05 µM",-8.87% and -16%
same,inhibition,"[13]; measured here: inhibition with cisplatin combination, at 0.05 µM",-17.8% and -13.4%
same,inhibition,[14]; at 0.5 µM,-15.9% (inactive) and -16.5% (inactive)
same,inhibition,[14]; [28],-17.1% and -8.11%
same,inhibition,[14]; [29],-13.1% and -7.1%
same,inhibition,[15]; at 0.5 µM,-3.8% (inactive) and -6.04% (inactive)
same,inhibition,"[15]; measured here: BGB combination, at 0.5 µM",-11.6% and -4.26%
same,inhibition,"[15]; measured here: BGB combination, at 5 µM",-20.6% and -9.9%
same,inhibition,"[15]; measured here: cisplatin combination, at 0.5 µM",-1.34% and -15%
same,inhibition,"[15]; measured here: cisplatin combination, at 5 µM",-28.3% and -11.1%
same,inhibition,"[16]; BGB combination, concentration series, at 5 µM",5.74% and 12.9%
same,inhibition,[16]; at 0.5 µM,-0.42% (inactive) and 3.8% (inactive)
same,inhibition,"[16]; cisplatin combination, concentration series, at 5 µM",1.62% and 11.9%
same,inhibition,[17]; at 0.5 µM,9.7% (inactive) and 6.47% (inactive)
same,inhibition,"[17]; measured here: combo with BGB IC20, at 0.5 µM",1.83% and 2.24%
same,inhibition,"[17]; measured here: combo with cisplatin IC20, at 0.5 µM",4.24% and 3.81%
same,inhibition,[18]; at 0.5 µM,-19% (inactive) and -8.29% (inactive)
same,inhibition,"[18]; cisplatin combination, at 0.5 µM",-46.7% and 7.45%
same,inhibition,"[18]; cisplatin combination, at 5 µM",-18.8% and -23%
same,inhibition,"[18]; measured here: BGB IC40 combination 0.05 uM, at 0.05 µM",-35.2% and -12.7%
same,inhibition,"[18]; single agent, at 5 µM",-4.05% and -7.99%
same,inhibition,[19]; at 0.5 µM,-5.76% (inactive) and -15.1% (inactive)
same,inhibition,"[19]; cisplatin combo, at 5 µM",-131% and -3.44%
same,inhibition,"[19]; measured here: BGB IC40 combination, at 0.05 µM",9.3% and -24.7%
same,inhibition,[19]; [28],-0.114% and -16.6%
same,inhibition,"[19]; single agent, at 5 µM",-15% and -12.8%
same,inhibition,[20]; at 0.5 µM,10.4% (inactive) and -25.5% (inactive)
same,inhibition,[20]; [26],13% and -1.64%
same,inhibition,[20]; [27],7.59% and -37.4%
same,inhibition,"[20]; single agent, at 0.05 µM",-39.6% and 17%
same,inhibition,"[20]; single agent, at 5 µM",-7.8% and 21.6%
